Experimental data reported in PubChem BioAssay AID492967 (ICCB-Longwood Screening Facility, Harvard Medical School, 2010).
Values joined by “and” are separate entries in the source; they are usually repeats but may differ in a detail not shown here. Equal entries are not always repeated. In all, about 140,000 compounds went through this assay and about 320 (0.23%) were called active. Cut-off read from the data, not from the text of the source: active = z-score mostly below about -2.9 (no sharp cut-off); inactive = mostly above about -1.9. This excerpt belongs to a sample that is enriched for actives. The source holds several records for some structures; these can differ, active in one and inactive in another.

What follows are compounds tested on CapD gamma-glutamyltranspeptidase (Bacillus anthracis Ames Ancestor) (assay: inhibition of CapD gamma-glutamyltranspeptidase – biochemical, fluorescence intensity, primary screen (AID 492967)). Conditions: purified CapD enzyme, fluorescence intensity read-out; stronger effect = lower value.

Row | Structure (SMILES) | z-score
1 | O=c1c(-c2cc3ccccc3o2)[n+]([O-])c2ccccc2n1O | 2.82 (inactive)
2 | CCC(C)(C)c1cc2cc(NS(=O)(=O)c3ccccc3)ccc2[nH]1 | -0.4 (inactive)
3 | O=C(NC(=O)N1CCOCC1)c1ccc(S(=O)(=O)N2CCOCC2)cc1 | 0.605 (inactive)
4 | Cc1cc2c(cc1C)CSC(c1cc(Cl)cc(Cl)c1O)SC2 | -0.005 (inactive) and -0.385 (inactive)
5 | COCCNC(=O)c1ccc(Cn2c(SCC(=O)NCC3CCCO3)nc3ccc(Br)cc3c2=O)cc1 (centres undefined) | -0.085 (inactive)
6 | CCOc1ncccc1C(=O)Nc1cccc(C(F)(F)F)c1 | -0.145 (inactive)
7 | COc1ccccc1C1CCN(C(=O)c2ccccc2C(F)(F)F)CC1 | 0.315 (inactive)
8 | O=C(CN1CCN(c2ccc([N+](=O)[O-])cn2)CC1)Nc1ccc2c(c1)OCO2 | -0.23 (inactive)
9 | NC(=S)c1ccc(-c2csnn2)cc1 | -0.465 (inactive)
10 | O=C(NCCO)c1ccc(/C=N/O)nc1 | 0.075 (inactive)
11 | COc1ccc2nc(SCC(=O)Nc3cc(NC(=O)CSc4nc5ccc(OC)cc5[nH]4)cc(C(=O)O)c3)[nH]c2c1 | -1.48 (inactive)
12 | C=CCNC(=S)Nc1ccn(Cc2ccccc2C)n1 | -0.535 (inactive)
13 | COc1ccccc1N1CCN(c2ncnc3sc(C(=O)Nc4ccc5c(c4)OCCO5)c(C)c23)CC1 | -0.055 (inactive)
14 | C/C(=N\NC(=O)C1CCCCC1)c1cccs1 | -0.47 (inactive)
15 | CCOC(=O)c1cc2cccnc2nc1C | -0.34 (inactive)
16 | CCOC(=O)c1ccc(NC(=O)N2CCC(CN3CCCCCC3)CC2)cc1 | -1.43 (inactive)
17 | CCN(c1ccccc1)S(=O)(=O)c1cc2c(cc1C)n(C)c(=O)c(=O)n2C | 4.49 (inactive)
18 | Cc1ccccc1C(=O)N1CCc2c([nH]c3ccccc23)C1 | 0.37 (inactive)
19 | CC(=O)N1CCCN(S(=O)(=O)c2cccc3nonc23)CC1 | -0.285 (inactive)
20 | CC(C)(C)NC(=S)NNc1c(Cl)cncc1Cl | 0.41 (inactive)
21 | COc1ccc(N2CCN(c3ncnc4sc(C(=O)NCc5ccccc5OC)c(C)c34)CC2)cc1 | -0.385 (inactive)
22 | C=CCn1cc(C=C2C(=O)N(C)C(=S)N(C)C2=O)c2ccccc21 | 3.29 (inactive)
23 | CCOc1cc(/C=C2\SC(=S)N(c3c(C)n(C)n(-c4ccccc4)c3=O)C2=O)ccc1O | -1.1 (inactive)
24 | O=C(O)CSc1ncn(-c2ccccc2)n1 | 0.115 (inactive)

Row | Structure (SMILES) | z-score
25 | CCCCc1ccc2nc(N)sc2c1 | -0.715 (inactive)
26 | N#CCC1NCCc2ccccc21 (centres undefined) | -2.33 (inactive)
27 | O=C(COC(=O)c1ccccc1)Nc1ncc(Cl)cc1Cl | 0.31 (inactive)
28 | COC(=O)c1c(NC(=O)Cn2nc([N+](=O)[O-])c(Br)c2C)sc2c1CCC(C)C2 (centres undefined) | -0.48 (inactive)
29 | CCOC(=O)C1=CN(Cc2ccc(OC)cc2)C=C(C(=O)OCC)C1c1cc(Br)c(OCC)c(OC)c1 | 22.1 (inactive)
30 | Cc1cccc(NC(=O)N(C)C)c1 | 0.275 (inactive)
31 | COc1cccc(N/C(SCc2c(F)cccc2Cl)=C(/C#N)C(=O)NCc2ccccc2)c1 | -0.425 (inactive)
32 | CC(NC(=O)Cn1nc(-c2ccc(Cl)cc2)c2ccccc2c1=O)c1ccccc1 (centres undefined) | -0.405 (inactive)
33 | O=C(c1ccc(C(F)(F)F)cc1)N1CCC(c2nnc(-c3ccccc3)o2)CC1 | -0.12 (inactive)
34 | CCN1C(=O)/C(=C2/Sc3ccccc3N2CCCS(=O)(=O)O)SC1=S | -3.94 (active)
35 | Cc1ccc(NC(=O)c2ccccc2N)cc1C | 29 (inactive)
36 | CCOC(=O)c1ccc(N2N=C(C(F)(F)F)/C(=C/c3cc(Cl)c(O)c(OC)c3)C2=O)cc1 | -0.22 (inactive)
37 | CS(=O)(=O)c1nc2ccccc2[nH]1 | 0.005 (inactive)
38 | CCOC(=O)C1C(=O)CN(c2ccccc2)C1=O (centres undefined) | 2.06 (inactive)
39 | CCN1C(=O)/C(=C2/Sc3ccccc3N2C2CCCCC2)SC1=S | -0.02 (inactive)
40 | COc1ccc([N+](=O)[O-])cc1/C=C1\C(=O)NC(=O)N(c2ccc(Cl)cc2)C1=O | -0.64 (inactive)
41 | COc1cc2c(cc1OC)C(c1ccc(Cl)cc1)NC(=O)C2 (centres undefined) | -0.115 (inactive)
42 | Cc1c(NC(=O)c2cccnc2)c(=O)n(-c2ccccc2)n1C | -0.255 (inactive) and -5.24 (active)
43 | CN1C(=O)C(=Cc2cn(CC(=O)NCc3ccco3)c3ccccc23)C(=O)N(C)C1=O | -0.57 (inactive)
44 | CC(C)Oc1ccccc1Oc1ccc([N+](=O)[O-])cn1 | -0.145 (inactive)
45 | Cn1cc(CC(=O)Nc2ccccc2)c2ccccc21 | -0.8 (inactive)
46 | FC(F)(F)c1cccc(N2CCN(C(=S)Nc3ccccc3)CC2)c1 | -0.215 (inactive)
47 | CN(C)C=NC(=O)c1ccc(Oc2ncc(C(F)(F)F)cc2Cl)cc1 | -0.275 (inactive)
48 | CN(CC(=O)O)S(=O)(=O)c1ccc2oc3ccccc3c2c1 | 0.355 (inactive)

Row | Structure (SMILES) | z-score
49 | CCCC(C(=O)O)N1C(=O)/C(=C/c2ccc(O)c(OCC)c2)SC1=S (centres undefined) | -7.48 (active)
50 | CCCNC(=O)Nc1ccc2snnc2c1 | 26.7 (inactive)
51 | CCN(CC)C(=O)Cn1ncc2c3ccccc3n(Cc3ccccc3)c2c1=O | 2.73 (inactive)
52 | CCN1C(=O)/C(=C/c2ccccc2)SC1=S | 0.005 (inactive)
53 | CN(c1ncnc2c1nc1n2CCCCC1)C1CCCCC1 | 0.88 (inactive)
54 | Cc1ccccc1Cn1c(CCNC(=O)C(C)(C)C)nc2ccccc21 | -0.49 (inactive)
55 | O=c1oc2ccccc2cc1-c1nc(-c2ccc(Cl)cc2)cs1 | 0.955 (inactive)
56 | COc1cc(Br)c(C2C(C(=O)OCCOc3ccccc3)=C(C)NC3=C2C(=O)CCC3)cc1OC (centres undefined) | 22.1 (inactive)
57 | COc1cc(/C=C2/N=C(c3ccc(Cl)c([N+](=O)[O-])c3)OC2=O)cc(OC)c1OC | 0.85 (inactive)
58 | COc1ccc(C2Nc3ccccc3C(=O)N2c2ccccc2)cc1CSc1nc2ccccc2s1 (centres undefined) | 34.5 (inactive)
59 | O=C(O)c1cc2c(s1)CS(=O)(=O)C2 | -3.92 (active)
60 | ClCCOc1nc(N2CCOCC2)nc(N2CCOCC2)n1 | -0.68 (inactive)
61 | Cc1cccc(-c2noc(-c3ccc(OC(F)(F)F)cc3)n2)c1 | -0.145 (inactive)
62 | COc1ccc(CSc2nc(N)nc(-c3cccs3)c2C#N)cc1 | 3.26 (inactive)
63 | Cc1ccc2nc(N3CC(=O)N(CCc4ccccc4)C(=O)C3)c3nncn3c2c1 | -0.125 (inactive)
64 | O=C(OC1CCCCC1=O)c1ccc(O)cc1 (centres undefined) | -0.295 (inactive)
65 | COc1ccc2oc(=O)c(C(=O)O)cc2c1 | 31.1 (inactive)
66 | CC1CCN(c2nc3nonc3nc2Nc2cccc(Br)c2)CC1 | 0.265 (inactive)
67 | Cc1nc(Nc2ccc(S(N)(=O)=O)cc2)nc(Nc2ccc(S(N)(=O)=O)cc2)c1Br | -0.56 (inactive)
68 | O=C(Cn1c2ccccc2c(=O)c2cc(Cl)ccc21)Nc1ccc(OCc2ccccc2)cc1 | 0.395 (inactive)
69 | CCOC(=O)CC(=O)CSc1nc2c(sc(=S)n2CCc2ccccc2)c(=O)n1Cc1ccco1 | 0.52 (inactive)
70 | COC(=O)Nc1c(C)n(C)n(-c2ccccc2)c1=O | 0.115 (inactive)
71 | N#Cc1c(-c2ccccc2)cc(-c2ccccc2)c(C#N)c1N | 21 (inactive)
72 | CCc1ccc(NC(=O)Cc2csc(C)n2)cc1 | -0.185 (inactive)

Row | Structure (SMILES) | z-score
73 | O=C(OCC(=O)N1CCCCC1)c1ccc(OC(F)(F)F)cc1 | 0.135 (inactive)
74 | CCOC(=O)c1cc2cccc(NC(=O)c3cccc(C(F)(F)F)c3)c2[nH]1 | -0.595 (inactive)
75 | O=C(O)c1ccccc1-c1ccccc1C(=O)Nc1nccs1 | 0.375 (inactive)
76 | CCOc1cc(/C=C2\SC(=S)N(C(C)C(=O)O)C2=O)ccc1O (centres undefined) | -2.57 (inactive)
77 | O=c1[nH][nH]c(=O)c2c(N=Cc3c[nH]c4ccccc34)cccc12 | 57.4 (inactive)
78 | CCN1CCN(CCNC(=O)c2ccc(NC(=O)C3=CSCCO3)cc2)CC1 | -0.9 (inactive)
79 | FC(F)(F)C1=CC=NCCN1 | -4.38 (active)
80 | CC1CCc2c(sc(NC(=O)c3sc4ccccc4c3Cl)c2C(=O)OC(C)C)C1 (centres undefined) | -0.045 (inactive)
81 | CC(C)(C)c1ccc(OCCCn2c(=O)sc3ccccc32)cc1 | 0.35 (inactive)
82 | CC(=O)c1cc(Cl)cc(Cl)c1OC(=O)c1c(-c2c(Cl)cccc2Cl)noc1C | -0.58 (inactive)
83 | CCCCOc1ccc(C(=O)Nc2ccc3nc(SCC(=O)NCC4CCCO4)sc3c2)cc1 (centres undefined) | 0.345 (inactive)
84 | CC(C)NC(=O)CN1CCN(S(=O)(=O)c2cc(Cl)ccc2Cl)CC1 | -0.36 (inactive)
85 | CC12CCC(C(=O)Nc3ncc(Cl)cc3Cl)(CC1=O)C2(C)C (centres undefined) | -1.89 (active)
86 | CC(=O)Nc1ccc2c(c1)OCCOCCOCCO2 | -0.015 (inactive)
87 | O=C1CSC(c2ccccc2)C(=O)N1c1ccc(Br)cc1 (centres undefined) | 0.345 (inactive)
88 | O=C(COc1ccccc1)NCCc1nc2ccccc2n1Cc1ccccc1 | -8.12 (active)
89 | Clc1ccc(C2N=C(c3cnccn3)NN2)cc1 (centres undefined) | -0.935 (inactive)
90 | CC(C)C(=O)N=c1scc(-c2ccccc2)n1-c1ccccc1Cl | 0.04 (inactive)
91 | CN(C)/C=C/C(=O)C(Cc1ccc(Cl)cc1)Cc1ccc(Cl)cc1 | -0.33 (inactive)
92 | CCOC(=O)c1cc(C#N)c(C)nc1N1CCN(C(=O)OCCN2CCN(Cc3cc4c(cc3Cl)OCO4)CC2)CC1 | -0.455 (inactive)
93 | CCC1CCCCN1C(=O)CSc1ccc(C)cc1 (centres undefined) | -0.23 (inactive)
94 | O=C1NC(=S)N/C1=C\c1c(F)cccc1Cl | -4.06 (active)
